These results are taken from PubChem BioAssay (NCI).

Experiment in all cases: NCI-60 one-dose screen, 48 h (100 = growth as untreated, 0 = no growth, -100 = all killed)
One test concerns NCI-H226 lung. The following applies: 10 µM.
The next test deals with HOP-62 NSCLC. As to conditions: 10 µM.
The subject of another test is NCI-H460 lung. The following applies: 10 µM.
Another test relates to A549/ATCC NSCLC. As to conditions: 10 µM.
For another test, the system named is DU-145 prostate. The following applies: 10 µM.
A further test concerns SF-268 CNS. The following applies: 10 µM.
A further test relates to SF-295 CNS. As to conditions: 10 µM.
In another test the test system is SF-539 CNS. As to conditions: 10 µM.
A further test relates to UACC-257 melanoma. As to conditions: 10 µM.
The test system of the next test is M14 melanoma. The following applies: 10 µM.
Another test relates to HCT-15 colon. The following applies: 10 µM.
A further test has as its system HT29 colon. As to conditions: 10 µM.
In the next test the test system is SNB-75 CNS. As to conditions: 10 µM.
For a further test, the system named is SNB-19 CNS. As to conditions: 10 µM.
The subject of a further test is U251 CNS. As to conditions: 10 µM.
A further test relates to SK-MEL-5 melanoma. The following applies: 10 µM.
In a further test the test system is UACC-62 melanoma. As to conditions: 10 µM.
Another test deals with SK-MEL-28 melanoma. The following applies: 10 µM.
In a further test the test system is SK-MEL-2 melanoma. The following applies: 10 µM.
A further test has as its system HL-60(TB) leukemia. The following applies: 10 µM unless noted.

Each structure is given as a SMILES string. Compounds without any hit were thinned out: in the full panel of roughly 83,000, 20% have a hit.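 Cells were grown in 96-well plates and exposed to the test compound at a single concentration for 48 hours; results are reported as percent growth, with values below 10 considered active.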 Unmarked numbers belong to inactive results. The source made the active and inactive calls.

As to `O=C(NC([Se])=NC1CCCCC1)c1ccccc1`, the growth in the test with NCI-H226 lung was 58.7%; with HOP-62 NSCLC, 15.3%; with NCI-H460 lung it was 11.6%; in the test on A549/ATCC NSCLC, 21.1%; in the test with DU-145 prostate, 46.2%; in the test on SF-268 CNS, 96.2%. Moreover, the growth was 8.53% (active) with SF-295 CNS; 14.3% with SF-539 CNS; 30.8% with UACC-257 melanoma; 69.8% with M14 melanoma; 44% in the test with HCT-15 colon; 29.7% with HT29 colon. The growth in the test with SNB-75 CNS is 17.8%; in the test on SNB-19 CNS, 24.6%; with U251 CNS, 49.2%; in the test with SK-MEL-5 melanoma, 18%; with UACC-62 melanoma, 9.12% (active); with SK-MEL-28 melanoma it was 33.3%. Moreover, the growth is -2.88% (active) with SK-MEL-2 melanoma and 16% with HL-60(TB) leukemia.

In the case of `CC[C@]12C=CCN3CC[C@@]4(c5ccc(OC)cc5N(C)[C@H]4[C@@](O)(C(=O)OC)[C@@H]1OC(=O)CCCC[P+](C1CCCCC1)(C1CCCCC1)C1CCCCC1)[C@@H]32`, the growth in the test on NCI-H226 lung is -22% (active); in the test on HOP-62 NSCLC, 9.52% (active); in the test on NCI-H460 lung it was 5.27% (active); with A549/ATCC NSCLC, 11.6%; in the test on DU-145 prostate, 9.57% (active); in the test on SF-268 CNS, -70.5% (active). Moreover, the growth is -19.6% (active) in the test with SF-295 CNS; -93.9% (active) in the test on SF-539 CNS; -82.1% (active) in the test with UACC-257 melanoma; -83.5% (active) in the test on M14 melanoma; 75.2% with HCT-15 colon; -24% (active) in the test on HT29 colon. The growth with SNB-75 CNS is -81.4% (active); with SNB-19 CNS, -71.1% (active); in the test on U251 CNS it was -87.9% (active); in the test with SK-MEL-5 melanoma, -96.1% (active); with UACC-62 melanoma, -96.9% (active); with SK-MEL-28 melanoma, -86.5% (active). Besides, the growth in the test on SK-MEL-2 melanoma is -88% (active); in the test on HL-60(TB) leukemia it was -36.7% (active).

As for `O=C(/C=C/c1ccc(Cl)cc1)c1nc2ccccc2n1Cc1ccc(F)cc1`, the growth in the test with NCI-H226 lung was 36.6%; in the test with HOP-62 NSCLC it was 17.7%; with NCI-H460 lung, 26.8%; in the test on A549/ATCC NSCLC it was 44.7%; in the test on DU-145 prostate it was 37.6%; with SF-268 CNS, 39.9%. Also, the growth with SF-295 CNS was 50.7%; in the test with SF-539 CNS, -41.7% (active); in the test with UACC-257 melanoma, 51.4%; with M14 melanoma, 16.1%; with HCT-15 colon, -1.45% (active); with HT29 colon it was 5.22% (active). In addition, the growth was 60.9% with SNB-75 CNS; 25% in the test on SNB-19 CNS; -62.8% (active) in the test with U251 CNS; 69% in the test on SK-MEL-5 melanoma; 23.5% with UACC-62 melanoma; 38.9% in the test with SK-MEL-28 melanoma. The growth with SK-MEL-2 melanoma was 68.3%; in the test with HL-60(TB) leukemia, -2.58% (active).

For the molecule `C[C@H]1[C@H](OC(=O)CCC(=O)N(CCCc2cn(-c3ccc(C#N)cc3)nn2)CCNc2ccnc3cc(Cl)ccc23)O[C@@H]2OC3(C)CC[C@H]4[C@H](C)CC[C@@H]1[C@@]24OO3`, the growth is 60.3% in the test with NCI-H226 lung; 66.4% with HOP-62 NSCLC; 58.2% in the test on NCI-H460 lung; 51.5% in the test on A549/ATCC NSCLC; 69.3% in the test on DU-145 prostate; 54.9% in the test with SF-268 CNS. Besides, the growth in the test with SF-295 CNS is 53.8%; in the test with SF-539 CNS it was 44.5%; with UACC-257 melanoma, 58.3%; in the test on M14 melanoma it was 48.1%; in the test on HCT-15 colon, 12.1%; with HT29 colon it was 18.6%. Moreover, the growth is 72.1% in the test with SNB-75 CNS; 69.8% with SNB-19 CNS; 51.9% in the test on U251 CNS; 22.9% with SK-MEL-5 melanoma; 43.3% with UACC-62 melanoma; 59.5% in the test on SK-MEL-28 melanoma. Moreover, the growth in the test with SK-MEL-2 melanoma is 31.4%; in the test with HL-60(TB) leukemia, -29.9% (active).

In the case of `COC(=O)C[C@](O)(CCCC(C)C)C(=O)O[C@H]1C(OC)=C[C@@]23CCCN2CCc2cc4c(cc2[C@@H]13)OCO4`, the growth with NCI-H226 lung is -12.3% (active); with HOP-62 NSCLC, 21.3%; with NCI-H460 lung, -28.6% (active); with A549/ATCC NSCLC, -7.85% (active); in the test on DU-145 prostate, -3.16% (active); with SF-268 CNS it was 3.83% (active). Further, the growth with SF-295 CNS was -8.14% (active); in the test with SF-539 CNS, -47.7% (active); in the test with UACC-257 melanoma, -25.9% (active); with M14 melanoma, -46.4% (active); in the test with HCT-15 colon, -21.1% (active); in the test on HT29 colon, -22.7% (active). Further, the growth is -46.7% (active) in the test with SNB-75 CNS; -27.7% (active) in the test with SNB-19 CNS; -19.5% (active) with U251 CNS; -39% (active) in the test with SK-MEL-5 melanoma; 0.442% (active) in the test on UACC-62 melanoma; -24.3% (active) in the test with SK-MEL-28 melanoma. Besides, the growth in the test with SK-MEL-2 melanoma was -0.0193% (active); in the test on HL-60(TB) leukemia, -28.7% (active).

As to `O=C(/C=C/c1ccc(Cl)cc1Cl)c1nc2ccccc2n1Cc1ccc(F)cc1`, the growth in the test on NCI-H226 lung was 38.7%; in the test with HOP-62 NSCLC, 58.2%; with NCI-H460 lung it was 43.8%; in the test with A549/ATCC NSCLC, 66.5%; in the test on DU-145 prostate it was 55.4%; in the test on SF-268 CNS, 49.9%. Moreover, the growth was 60.6% in the test with SF-295 CNS; 17.9% in the test with SF-539 CNS; 66.3% in the test with UACC-257 melanoma; 59.8% with M14 melanoma; 11.8% with HCT-15 colon; 7.3% (active) in the test with HT29 colon. Besides, the growth with SNB-75 CNS was 38.6%; with SNB-19 CNS it was 57.7%; in the test with U251 CNS, 13.4%; in the test with SK-MEL-5 melanoma, 74.5%; with UACC-62 melanoma, 40.1%; in the test on SK-MEL-28 melanoma, 74%. For the same molecule, the growth is 94.7% with SK-MEL-2 melanoma and 28% with HL-60(TB) leukemia.

`CC[C@]12C=CCN3CC[C@@]4(c5ccc(OC)cc5N(C)[C@H]4[C@@](O)(C(=O)OC)[C@@H]1OC(=O)CCC[P+](c1ccc(F)cc1)(c1ccc(F)cc1)c1ccc(F)cc1)[C@@H]32`: the growth with NCI-H226 lung was 46.9%; in the test with HOP-62 NSCLC it was 64%; with NCI-H460 lung, 30.9%; in the test on A549/ATCC NSCLC it was 54.5%; in the test with DU-145 prostate it was 47.7%; in the test on SF-268 CNS it was 42.3%. The growth with SF-295 CNS was 85%; in the test with SF-539 CNS, 24.2%; in the test with UACC-257 melanoma it was -34.3% (active); in the test on M14 melanoma, 21.5%; in the test with HCT-15 colon, 99.6%; in the test with HT29 colon, 15.7%. The growth in the test on SNB-75 CNS is 39.9%; with SNB-19 CNS it was 13.8%; with U251 CNS, 18.5%; in the test with SK-MEL-5 melanoma, -38.3% (active); in the test on UACC-62 melanoma, -59.5% (active); with SK-MEL-28 melanoma it was -24.1% (active). Further, the growth in the test on SK-MEL-2 melanoma is -46.9% (active).
